ALR H2O2 inh: blocks human ALR sulfhydryl oxidase activity; purified ALR, DTT oxidation, H2O2 HRP-luminol luminescence; inhibition, % (test concentration not listed); P55789; AID 485317; 3.8% of 290,000 active;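 active = mean replicate inhibition above about 79%, with every replicate also reaching it, limit read from the data; inconclusive = only one of the two criteria met; inactive = mean below limit and not every replicate reaching it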
Target sequence (P55789 whole entry, looked up): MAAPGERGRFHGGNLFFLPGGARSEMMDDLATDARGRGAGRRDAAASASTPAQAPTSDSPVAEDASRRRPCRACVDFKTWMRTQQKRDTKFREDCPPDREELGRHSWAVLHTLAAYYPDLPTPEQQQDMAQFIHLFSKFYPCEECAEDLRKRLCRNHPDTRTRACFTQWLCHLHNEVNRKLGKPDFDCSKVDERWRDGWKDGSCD
PRMT1 FP inh: inhibitors of human PRMT1; Q99873; recombinant PRMT1, activity-based probe fluorescence polarization; inhibition, % at 2.79 µM; 1.3% of 370,000 active; AID 652257;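 active = inhibition above about 21% made by adding two undisclosed values, limit read from the data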
ABHD5-PLIN5 inh: ABHD5-PLIN5 protein interaction inhibition. Q00G26+Q8WTS1. Split G. princeps luciferase complementation, luminescence, 4 h. inhibition, % at 4 µM. 0.78% of 360,000 active;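 active = inhibition above the mean inhibition across every tested compound plus 3 SD, cut at about 22% in these data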;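 also: 0% = DMSO only wells and the 100% control is not disclosed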
LANA-H2A inh: blocks KSHV LANA binding to histone H2A/H2B; Q9QR71; cell-free LANA-H2A/H2B peptide, fluorescence polarization; inhibition, % (concentration not given with the values); 0.6% of 320,000 active; AID 2629; in the data active = inhibition mostly above about 10%, no sharp cut-off; inactive = mostly below about 6.7%
rCAG RNA binder: r(CAG) repeat RNA binding. inhibition, % at 3 µM. 1.3% of 370,000 active. TO-PRO-1 dye displacement fluorescence;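 active = inhibition above the plate cutoff, the mean of all test compounds on that plate plus 3 SD, cut at about 35% in these data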;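 also: 0% = DMSO alone and 100% = 100 µM mitoxantrone as full dye displacement; higher means more dye released from RNA so lower well fluorescence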
Rtt109 HAT inh: inhibitors of Candida albicans Rtt109/Vps75 histone acetyltransferase | 0.16% of 330,000 active | inhibition, % at 34.9 µM | purified Rtt109/Vps75, ThioGlo CoA-SH fluorescence, 4 h | Q5AAJ8;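 active = inhibition of at least 50% in every replicate; inconclusive = best replicate reaches 50% inhibition but some replicates fall short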
* hit, by the source's call; ? = inconclusive; / = not tested or not shown. The list is not random: actives were taken first. Their share in the collection is about 5.9%.

SMILES	ALR H2O2 inh	PRMT1 FP inh	ABHD5-PLIN5 inh	LANA-H2A inh	rCAG RNA binder	Rtt109 HAT inh
CC(=O)N1CC2(CC(c3ccc(Cl)cc3Cl)=NO2)CN1c1cccc(Cl)c1 (stereo not given)	/	-5	-7	/	2	/
CC1(C)CN=c2s/c(=C\c3ccc(Cl)cc3)c(=O)n2C1	97*	14	3	4	16	10
Cc1ccc2nc(-c3ccc(C#N)cc3)c(Cc3ccccc3C(F)(F)F)n2c1	/	2	-6	/	6	/
OCCN(CCO)c1ccc2ccccc2c1	98*	6	3	-2	-2	3
CCn1c(SCC(=O)Nc2ccc3[nH]c(=O)[nH]c3c2)nc2ccccc21	99*	2	-6	/	3	-1
CCOc1cc(/C=N/NC(=O)c2ccc(NC(=O)C3CC3)cc2)ccc1O	32	-4	-3	-4	-1	-1
O=C(CSc1nnc(COc2ccccc2)n1-c1ccc(Cl)cc1)Nc1ccc(OCc2ccccc2)cc1	/	2	/	/	7	/
O=C(/C=C/c1ccccc1)N/C(=C/c1ccccc1)C(=O)Nc1ccc(C(=O)O)cc1	87*	1	-2	0	27	7
COC(=O)c1cc2c(ccn2-c2ccc(F)cc2)n1CC(=O)C(C)(C)C	/	2	-4	1	-3	54*
COc1ccc(/C=C/C(=O)NCC2COc3ccccc3O2)c(OC)c1 (stereo not given)	-7	-3	0	-3	1	4
Cc1[nH]c2ccccc2c1CCC(N)=O	99*	-2	3	-5	2	6
Cc1noc(NS(=O)(=O)c2ccc(NC(=O)c3ccc(F)cc3)cc2)c1C	-14	-1	2	-5	8	-1
Cc1cc2c(=O)n(C)c(SCC(=O)Nc3cccc(F)c3)nc2s1	-2	1	1	2	2	0
COc1ccc(CN2C[C@@H](CO)O[C@@H](n3cnc4c(NCc5ccco5)ncnc43)C2)cc1	/	-1	0	/	1	/
O=C1CSC(c2cccs2)N1c1nncs1 (stereo not given)	/	5	/	/	1	/
CCCN1CCCCC(NC(=O)OC(C)(C)C)C1=O (stereo not given)	/	0	/	/	2	/
C#CCOCCOCCOCCNc1nc(N2CCN(C(=O)Cn3cc(CC(C)O)nn3)CC2)nc(N2CCN(C(=O)Cn3cc(CC(C)O)nn3)CC2)n1 (stereo not given)	-1	3	9	-4	-4	-2
CC(=O)Nc1cccc(NC(=O)CSc2nc(=O)n(CCCN3CCOCC3)c3c2CCC3)c1	98*	-1	-3	0	-8	10
Cc1cc(NC(=O)c2ccc(S(=O)(=O)Nc3ccccc3)cc2)no1	98*	4	-8	-3	7	7
Cc1ccc(S(=O)(=O)NC2=C(N3CCN(c4ccccc4F)CC3)C(=O)c3ccccc3C2=O)cc1	-7	4	-4	3	12	-7
CCN1/C(=C2/SC(=S)N(NC(C)=O)C2=O)Sc2ccc(Cl)cc21	96*	0	-3	0	6	0
N#CCC(=O)Nc1ccc(C(=O)OCC(=O)N(Cc2ccccc2)C2CCS(=O)(=O)C2)cc1 (stereo not given)	100*	-1	4	-5	9	-3
Cc1ccc(C(=O)N2CCCC2)cc1S(=O)(=O)Nc1ccccc1	-2	-1	-2	-4	-1	3
CCN(CC)C(=O)[C@H]1C[C@H](CC(=O)NCc2ccc(OC)c(OC)c2)C(=O)N2CCc3c([nH]c4cc(-c5ccco5)ccc34)[C@]12C	/	17	23*	/	11	-31
Cc1cc(C)n2c(SCC(=O)N(CCC#N)c3ccc4c(c3)OCCO4)nnc2n1	/	3	5	/	11	/
SMILES	ALR H2O2 inh	PRMT1 FP inh	ABHD5-PLIN5 inh	LANA-H2A inh	rCAG RNA binder	Rtt109 HAT inh
CC(=O)/C=C/c1ccccc1O	4	2	0	3	-1	-1
COc1cc(/C=C/C(=O)OCC(=O)N2CCN(C(=O)c3ccco3)CC2)ccc1O	99*	4	1	-2	3	-8
CC(NC(=O)Cc1cccs1)C(c1cccs1)N1CCN(c2ccccc2)CC1 (stereo not given)	96*	2	-4	-1	1	11
CCN(CC)c1ccc(NC(=O)c2ccco2)cc1	3	-4	-2	-1	-1	4
CN(C)c1ccc(NC(=O)CCN2CCN(c3ccccn3)CC2)cc1	99*	-1	0	3	-10	-7
COc1ccccc1OCC(=O)N1CCCC(Nc2ccc(F)c(F)c2)C1 (stereo not given)	41	2	5	1	-5	-10
CCc1c(C)sc(NC(=O)c2cc(C)on2)c1C#N	85*	2	-2	6	2	0

Screening data (PubChem BioAssay)
